# GFP derepression: epigenetic GFP locus derepression in mouse cells; mouse C127i GFP locus derepression, cytometry, 30 h; AID 597; Potency, µM (top dose mostly 46.1 µM), without a hit: at the top dose GFP derepression (activation); 0.09% of 68,000 active; also: % of control where 0% means no effect
#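 Derepression screen: silenced CMV-GFP reporter in murine C127i cells, 30 h compound incubation at 37 C, washed cells imaged by laser-scanning cytometer to enumerate GFP-expressing objects of 20 to 120 um.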
# Ub-GFP proteasome: ubiquitin-GFP accumulation via proteasome inhibition. Ubiquitin-GFP reporter cells, proteasome inhibition, GFP fluorescence; response scale: untreated = 0%, 10 µM MG-132 = 100%. Potency, µM (top dose mostly 45.9 µM), inactives show at the highest dose activation (GFP accumulation), actives largely listed as activators. 67,000 tested, under 10 active. AID 526; active = well fitted activation curve with a large enough effect, not every such curve was filed as active; inconclusive = small, poorly fitted or top-dose-only effect, or another doubt; inactive = no such curve, though single readings can be large or run the other way; also: potency is read from the fitted curve at half-maximal effect
#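 GFP accumulation read-out: laser plate cytometry counting ubiquitin(G76V)-GFP-expressing U2OS cells after 4 hr compound exposure at 37 °C. Titrations spanned 46 uM to 2.9 nM; 0% = basal, 100% = 10 uM MG-132; concentration-response curves fitted.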
# Hsp90 Hop PPI: changes Hsp90-Hop TPR2A binding signal, up or down. AlphaScreen TPR2A-His6 binding biotin-Hsp90 C-terminal peptide. Potency, µM (series often up to 57 µM), for the others: top-dose activity change, negative = inhibition. 0.44% of 71,000 active. AID 595; active = well fitted curve in either direction with a large enough effect; inconclusive = small, poorly fitted or top-dose-only effect, or another doubt; also: potency is read from the fitted curve at half-maximal effect; % is scaled to controls: 0 for no effect and ±100 for the full control effect
# USP2a inh: USP2a (human) protease inhibition; Potency, µM (highest dose often 38.3 µM), inactives show top-dose activity change, negative = inhibition, actives largely listed as inhibitors; 0.1% of 60,000 active; USP2a enzymatic assay, qHTS inhibition; also: potency is read from the fitted curve at half-maximal effect; nearly all actives have a fitted effect of over 60% in size
# Target sequence (O75604 whole entry, looked up): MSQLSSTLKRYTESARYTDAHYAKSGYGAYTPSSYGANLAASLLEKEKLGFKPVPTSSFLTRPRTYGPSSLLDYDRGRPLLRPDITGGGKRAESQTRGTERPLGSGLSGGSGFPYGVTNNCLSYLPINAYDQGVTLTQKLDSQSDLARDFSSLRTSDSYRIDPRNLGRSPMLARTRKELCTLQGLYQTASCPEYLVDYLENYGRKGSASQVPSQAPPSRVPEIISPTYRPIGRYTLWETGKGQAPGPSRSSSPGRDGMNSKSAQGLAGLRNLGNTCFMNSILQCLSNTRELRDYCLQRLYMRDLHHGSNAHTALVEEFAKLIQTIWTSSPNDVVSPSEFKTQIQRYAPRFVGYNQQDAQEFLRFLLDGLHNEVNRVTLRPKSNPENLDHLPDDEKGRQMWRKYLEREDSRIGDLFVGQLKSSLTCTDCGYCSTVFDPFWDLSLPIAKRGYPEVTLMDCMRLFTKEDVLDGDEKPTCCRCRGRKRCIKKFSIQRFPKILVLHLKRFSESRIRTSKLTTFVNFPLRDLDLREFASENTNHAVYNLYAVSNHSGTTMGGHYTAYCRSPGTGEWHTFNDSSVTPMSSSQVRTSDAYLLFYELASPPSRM
#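 20 nM USP2 core + cpd, 30 min RT; add 20 nM Ub-PLA2/20 uM NBD C6-HPC; read Ex460/Em535 at 0 h and 2.5 h. Normalized to NEM; qHTS curve fit/classification.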
# HBB splicing: alters splicing of the hemoglobin beta chain; HBB splicing reporter cell assay, activation; EGFP reporter with mutant IVS2-654 intron; response scale: normalised to 500 nM splice-correcting PNA; AID 925; 0.06% of 65,000 active; Potency, µM (doses to about 46.1 µM), for inactives: top-dose activation, actives largely listed as activators; also: potency is read from the fitted curve at half-maximal effect; 0% is about no effect
#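 HeLa cells stably expressing EGFP interrupted by mutant beta-globin intron 2 (IVS2-654), 500/well in 2% FCS. Treated with compound for 2 days at 37C. Splicing correction scored as total well GFP intensity (488 nm excitation, 500-520 nm emission); 500 nM antisense PNA served as control.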
# PK Bst: pyruvate kinase (B. stearothermophilus) modulation; purified pyruvate kinase, luminescence ATP production; ribose 5-phosphate activator present at AC10; Potency, µM; 1.2% of 51,000 active; AID 361; in the data active = potency below about 11 µM; inconclusive = mostly about 12 µM to 25 µM;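 the screen sought inhibitors and activators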;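 also: potency is read from the fitted curve at half-maximal effect; scaled between full activation by ribose 5 phosphate and full inhibition by luteolin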
# Hsp90-TPR2A inh: confirmation and counter-screen of Hsp90 TPR2A co-chaperone interaction disrupters; shares compounds with Hsp90 Hop PPI; AlphaScreen TPR2A-His6 / biotin-Hsp90 peptide binding; activity, negative = inhibition, % at 40 µM or 46 µM, hits read low; 100% of 45 active;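 active = compound lowering the Hsp90 and TPR2A binding signal, whether or not the linker counterscreen also flagged it as an artifact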
# Starred values were filed as active, the others as inactive; i = inactive; ? = inconclusive; / = no result given; + = active, no number; [ ] = another dose, or the depositor's remark. An excerpt weighted towards active compounds, which were near 1.3% of everything screened. Unless noted, calls follow the shape of the dose curve; as a rule, active = well fitted curve in the direction sought with a large enough effect; inconclusive = small, poorly fitted or top-dose-only effect, or another doubt; inactive = no such curve, though single readings can be large; an effect the other way counts as inactive or inconclusive.
SMILES,GFP derepression,Ub-GFP proteasome,Hsp90 Hop PPI,USP2a inh,HBB splicing,PK Bst,Hsp90-TPR2A inh
N#Cc1nc(Cc2cccc3ccccc23)oc1NCCN1CCCCC1,5.7%,0.1%,7.94µM*,19.4%,-1.0%,6.33*,-23.3
C[C@@H](Cc1ccccc1)Nc1ncnc2c1ncn2[C@@H]1O[C@@H](CO)[C@H](O)[C@@H]1O,0.0%,1.3%,-14.6%,4.6%,2.6%,/,/
CNc1oc(Cc2cccc3ccccc23)nc1C#N,-2.6%,13.3%,-11.5%,-2.3%,3.5%,?,/
CN1CCc2c(sc3c2C(=O)NC(c2ccccn2)N3)C1 (stereo not given),-0.4%,3.8%,15.8µM*,17.4%,3.5%[1.84 µM],i,-81.3*[alpha-screen platform artifact]
CC(=O)Nc1ccc(N/C=C/C(=O)c2ccc(C)o2)cc1,2.1%,1.3%,-3.1%,0.7%,0.2%,i,/
Nc1ncn([C@@H]2O[C@@H](CO)[C@@H](O)[C@H]2O)c(=O)n1,-1.1%,-3.0%,-2.9%,/,0.7%,/,/
Cc1cccc(C)c1-n1nnnc1SCSc1nnnn1-c1c(C)cccc1C,1.6%,-2.6%,-2.6%,0.4%,-1.2%,3.45*,/
Nc1nc(SCC(=O)NCc2ccco2)[nH]c(=O)c1-c1ccccc1,0.0%,2.4%,-1.1%,-3.4%,-0.4%,>57,/
O=c1cc(-c2ccccc2)[nH]n1-c1nc2ccccc2s1,1.2%,-2.8%,-8.0%,19.8%,-6.2%,>57,/
Oc1c(CN2CCOCC2)cc(COCc2ccccc2)c2cccnc12,?,0.4%,1.58µM*,22.4%,-0.8%,>57,-99.7*[alpha-screen platform artifact]
Cc1ccccc1CS(=O)(=O)Cc1ccc(C(=O)NCc2ccccn2)o1,-2.2%,0.0%,3.98µM*,22.6%,0.7%,>57,-91.4*[alpha-screen platform artifact]
O[C@@H](c1cc(C(F)(F)F)nc2c(Cl)cc(Cl)cc12)[C@@H]1CCCCN1,5.7%[9.22 µM],2.6%[9.17 µM],0.5%[11 µM],/,-0.4%[9.22 µM],/,/
CC(C)CNC(=O)NC1C(NC(=O)NCC(C)C)N(C)C(=O)N1C (stereo not given),0.0%,2.8%,-1.1%,-1.4%,-1.2%,10.2*,/
C/C(CCC(=O)OC[C@@H]1O[C@H](C#Cc2ccccc2)C=C[C@@H]1Oc1ccc(C)cc1)=N/OC[C@@H](O)COCc1ccco1,/,/,/,/,2.7%[9.22 µM],/,/
C[C@@]12C=CC(=O)C=C1CC[C@@H]1C2=CC[C@]2(C)[C@@H]1CC[C@H]2C(=O)CN1CCN(c2cc(N3CCCC3)nc(N3CCCC3)n2)CC1,-1.1%,-5.3%,-14.4%,20.6%,0.0%,/,/
COC(=O)Cc1cc(=O)n(-c2nc3ccccc3[nH]2)[nH]1,1.6%,0.4%,7.94µM*,19.5%,0.5%,>57,-99.5*[alpha-screen platform artifact]
CCCCOn1c(C)c(C(=O)OCC)c2c3nonc3ccc21,3.6%,-3.8%,31.6µM*,?,0.8%,>57,/
CCCc1nc2c(=O)n(C)c(=O)nc-2n(C)n1,/,/,/,/,/,/,+
COc1ccc(OC)c(S(=O)(=O)n2ccnc2)c1,/,-4.4%,-0.6%,/,-0.4%,/,/
c1ccc(-c2n[nH]c(-c3ccccn3)n2)nc1,-5.3%,5.8%,0.2µM*,6.1%,-0.1%,/,-98.3*[alpha-screen platform artifact]

# Screens: PubChem, National Center for Advancing Translational Sciences (NCATS)
